Source: the supplement of paper PMC11732987, “Enantioselective OTUD7B fragment discovery through chemoproteomics screening and high-throughput optimisation” (Communications Chemistry, 2025)

Columns and labels:
Assay in all cases: log2 ratio of Biotin-Ahx-Ub-VS probe labelling (fragment/DMSO); higher = less target engagement (more negative = stronger competition), active = hit call of the paper (q ≤ 0.05, log2 ratio ≤ -1)
Details in all cases: compound concentration: 200 uM; treatment time: 3 h
USP34 = USP34 (UniProt Q70CQ2)
Outline: (§1)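 HEK293T lysate in Tris/CHAPS/IGEPAL buffer with protease inhibitors (495 µg per sample) was given fragment at 200 µM or vehicle for 3 h, in triplicate. It then received Biotin-Ahx-Ub-VS at 0.5 µM final for 1 h. Labelled DUBs were NeutrAvidin-enriched, digested with LysC and trypsin, and run by diaPASEF LC-MS/MS. Values are average log2 fragment/vehicle ratios by unpaired t-test on global-median-normalised Spectronaut quantities of proteins with ≥2 unique peptides.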

USP36 = biological target: T1, USP36 (UniProt Q9P275)
T1 sequence (whole entry): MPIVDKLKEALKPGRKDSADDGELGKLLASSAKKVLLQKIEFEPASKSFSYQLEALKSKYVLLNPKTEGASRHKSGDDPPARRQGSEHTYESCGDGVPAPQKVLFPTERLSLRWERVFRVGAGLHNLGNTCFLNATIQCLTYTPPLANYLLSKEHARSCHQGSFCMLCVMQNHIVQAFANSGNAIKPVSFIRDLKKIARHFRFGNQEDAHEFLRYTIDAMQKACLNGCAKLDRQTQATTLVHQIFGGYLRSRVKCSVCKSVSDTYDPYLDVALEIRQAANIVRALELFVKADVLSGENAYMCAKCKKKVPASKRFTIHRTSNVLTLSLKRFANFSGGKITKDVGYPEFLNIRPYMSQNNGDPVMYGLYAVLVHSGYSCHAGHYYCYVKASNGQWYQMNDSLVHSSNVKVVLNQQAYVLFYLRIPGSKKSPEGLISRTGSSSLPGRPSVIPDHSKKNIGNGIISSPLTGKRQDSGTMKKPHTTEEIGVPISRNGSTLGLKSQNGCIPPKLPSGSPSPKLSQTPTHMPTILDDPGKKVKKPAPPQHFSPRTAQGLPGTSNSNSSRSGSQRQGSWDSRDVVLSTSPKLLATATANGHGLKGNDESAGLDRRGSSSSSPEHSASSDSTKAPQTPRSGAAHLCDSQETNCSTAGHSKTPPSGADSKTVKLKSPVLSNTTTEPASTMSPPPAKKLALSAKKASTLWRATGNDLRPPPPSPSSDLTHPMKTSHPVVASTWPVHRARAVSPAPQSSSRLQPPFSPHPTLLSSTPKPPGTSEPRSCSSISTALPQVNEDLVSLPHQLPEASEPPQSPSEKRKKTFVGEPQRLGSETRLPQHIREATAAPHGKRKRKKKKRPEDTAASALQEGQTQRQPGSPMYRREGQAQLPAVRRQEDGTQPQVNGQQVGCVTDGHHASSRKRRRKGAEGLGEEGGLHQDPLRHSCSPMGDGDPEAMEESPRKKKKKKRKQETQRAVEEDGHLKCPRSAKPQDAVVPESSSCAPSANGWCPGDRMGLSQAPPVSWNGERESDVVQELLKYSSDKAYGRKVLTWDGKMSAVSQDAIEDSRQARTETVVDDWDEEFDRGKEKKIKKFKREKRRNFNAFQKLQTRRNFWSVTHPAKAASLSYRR
Outline: as §1

USP38 = biological target: T2, USP38 (UniProt Q8NB14)
T2 sequence (whole entry): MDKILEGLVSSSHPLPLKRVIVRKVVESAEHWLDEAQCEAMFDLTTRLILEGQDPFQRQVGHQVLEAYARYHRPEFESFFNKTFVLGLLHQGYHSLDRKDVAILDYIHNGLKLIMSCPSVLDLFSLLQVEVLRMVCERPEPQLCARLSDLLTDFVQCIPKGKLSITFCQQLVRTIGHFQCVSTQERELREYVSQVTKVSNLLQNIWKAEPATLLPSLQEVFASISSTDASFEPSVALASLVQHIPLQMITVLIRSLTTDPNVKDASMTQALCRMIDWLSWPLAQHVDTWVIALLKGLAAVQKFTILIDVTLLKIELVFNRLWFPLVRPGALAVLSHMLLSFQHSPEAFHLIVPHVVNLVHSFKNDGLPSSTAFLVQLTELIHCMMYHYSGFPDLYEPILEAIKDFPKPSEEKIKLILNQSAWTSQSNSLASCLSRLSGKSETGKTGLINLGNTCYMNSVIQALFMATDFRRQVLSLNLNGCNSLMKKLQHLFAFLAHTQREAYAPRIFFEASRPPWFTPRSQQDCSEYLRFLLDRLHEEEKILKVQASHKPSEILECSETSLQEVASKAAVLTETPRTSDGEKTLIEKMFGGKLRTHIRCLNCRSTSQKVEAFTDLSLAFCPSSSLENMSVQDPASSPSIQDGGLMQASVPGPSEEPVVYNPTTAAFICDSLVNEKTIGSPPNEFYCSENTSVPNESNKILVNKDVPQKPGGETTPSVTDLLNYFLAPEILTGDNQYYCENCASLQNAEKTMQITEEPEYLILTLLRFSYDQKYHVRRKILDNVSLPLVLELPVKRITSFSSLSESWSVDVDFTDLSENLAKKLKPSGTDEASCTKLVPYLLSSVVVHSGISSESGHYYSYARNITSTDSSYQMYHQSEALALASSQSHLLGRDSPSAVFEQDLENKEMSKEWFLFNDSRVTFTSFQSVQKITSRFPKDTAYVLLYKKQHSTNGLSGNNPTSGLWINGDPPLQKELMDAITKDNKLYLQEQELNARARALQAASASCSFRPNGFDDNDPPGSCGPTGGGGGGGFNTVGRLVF
Outline: as §1

USP39 = biological target: T3, USP39 (UniProt Q53GS9)
T3 sequence (whole entry): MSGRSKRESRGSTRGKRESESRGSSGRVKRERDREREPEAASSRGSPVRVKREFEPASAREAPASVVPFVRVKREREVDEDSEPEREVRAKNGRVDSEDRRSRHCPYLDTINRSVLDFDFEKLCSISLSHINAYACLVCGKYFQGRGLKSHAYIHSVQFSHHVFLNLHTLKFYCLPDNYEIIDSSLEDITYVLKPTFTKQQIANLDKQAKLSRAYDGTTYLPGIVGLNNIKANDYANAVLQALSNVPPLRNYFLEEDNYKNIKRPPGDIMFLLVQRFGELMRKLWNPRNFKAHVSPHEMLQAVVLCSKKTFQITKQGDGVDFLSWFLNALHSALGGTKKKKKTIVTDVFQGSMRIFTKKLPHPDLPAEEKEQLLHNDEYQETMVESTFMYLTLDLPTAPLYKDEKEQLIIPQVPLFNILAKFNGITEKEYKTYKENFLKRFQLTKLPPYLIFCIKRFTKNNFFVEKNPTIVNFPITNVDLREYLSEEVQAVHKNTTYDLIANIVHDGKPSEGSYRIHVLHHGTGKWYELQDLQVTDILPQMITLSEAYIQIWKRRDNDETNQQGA
Outline: as §1

USP4 = biological target: T4, USP4 (UniProt Q13107)
T4 sequence (whole entry): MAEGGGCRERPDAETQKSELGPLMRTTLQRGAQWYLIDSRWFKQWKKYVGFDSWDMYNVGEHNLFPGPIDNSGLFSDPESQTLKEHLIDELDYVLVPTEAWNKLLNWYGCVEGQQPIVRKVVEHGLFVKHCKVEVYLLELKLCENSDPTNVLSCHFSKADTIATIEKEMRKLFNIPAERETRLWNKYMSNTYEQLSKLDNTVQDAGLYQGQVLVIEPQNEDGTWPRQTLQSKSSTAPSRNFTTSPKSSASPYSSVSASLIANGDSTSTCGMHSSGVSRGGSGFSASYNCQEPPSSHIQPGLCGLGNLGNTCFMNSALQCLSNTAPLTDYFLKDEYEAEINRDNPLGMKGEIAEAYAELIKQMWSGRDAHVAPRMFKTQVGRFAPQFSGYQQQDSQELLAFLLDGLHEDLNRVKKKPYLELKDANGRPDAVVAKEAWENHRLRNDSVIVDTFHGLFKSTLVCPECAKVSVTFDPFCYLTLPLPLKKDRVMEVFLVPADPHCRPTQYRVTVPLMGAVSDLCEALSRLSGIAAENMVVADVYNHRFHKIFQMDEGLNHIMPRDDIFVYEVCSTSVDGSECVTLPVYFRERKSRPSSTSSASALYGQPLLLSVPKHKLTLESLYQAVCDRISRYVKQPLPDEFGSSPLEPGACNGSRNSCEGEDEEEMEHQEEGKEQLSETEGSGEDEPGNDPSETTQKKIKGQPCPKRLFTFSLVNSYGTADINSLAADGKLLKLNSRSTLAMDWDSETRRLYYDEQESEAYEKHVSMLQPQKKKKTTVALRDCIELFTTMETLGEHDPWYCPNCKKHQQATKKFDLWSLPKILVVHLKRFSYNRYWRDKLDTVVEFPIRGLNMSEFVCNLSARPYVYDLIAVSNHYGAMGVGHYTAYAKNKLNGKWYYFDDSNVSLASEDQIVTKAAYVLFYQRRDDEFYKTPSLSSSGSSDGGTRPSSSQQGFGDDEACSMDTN
Outline: as §1

Measured: log2 ratio of Biotin-Ahx-Ub-VS probe labelling

Chain of USP34 (Q70CQ2 whole entry, the tested form may be a part): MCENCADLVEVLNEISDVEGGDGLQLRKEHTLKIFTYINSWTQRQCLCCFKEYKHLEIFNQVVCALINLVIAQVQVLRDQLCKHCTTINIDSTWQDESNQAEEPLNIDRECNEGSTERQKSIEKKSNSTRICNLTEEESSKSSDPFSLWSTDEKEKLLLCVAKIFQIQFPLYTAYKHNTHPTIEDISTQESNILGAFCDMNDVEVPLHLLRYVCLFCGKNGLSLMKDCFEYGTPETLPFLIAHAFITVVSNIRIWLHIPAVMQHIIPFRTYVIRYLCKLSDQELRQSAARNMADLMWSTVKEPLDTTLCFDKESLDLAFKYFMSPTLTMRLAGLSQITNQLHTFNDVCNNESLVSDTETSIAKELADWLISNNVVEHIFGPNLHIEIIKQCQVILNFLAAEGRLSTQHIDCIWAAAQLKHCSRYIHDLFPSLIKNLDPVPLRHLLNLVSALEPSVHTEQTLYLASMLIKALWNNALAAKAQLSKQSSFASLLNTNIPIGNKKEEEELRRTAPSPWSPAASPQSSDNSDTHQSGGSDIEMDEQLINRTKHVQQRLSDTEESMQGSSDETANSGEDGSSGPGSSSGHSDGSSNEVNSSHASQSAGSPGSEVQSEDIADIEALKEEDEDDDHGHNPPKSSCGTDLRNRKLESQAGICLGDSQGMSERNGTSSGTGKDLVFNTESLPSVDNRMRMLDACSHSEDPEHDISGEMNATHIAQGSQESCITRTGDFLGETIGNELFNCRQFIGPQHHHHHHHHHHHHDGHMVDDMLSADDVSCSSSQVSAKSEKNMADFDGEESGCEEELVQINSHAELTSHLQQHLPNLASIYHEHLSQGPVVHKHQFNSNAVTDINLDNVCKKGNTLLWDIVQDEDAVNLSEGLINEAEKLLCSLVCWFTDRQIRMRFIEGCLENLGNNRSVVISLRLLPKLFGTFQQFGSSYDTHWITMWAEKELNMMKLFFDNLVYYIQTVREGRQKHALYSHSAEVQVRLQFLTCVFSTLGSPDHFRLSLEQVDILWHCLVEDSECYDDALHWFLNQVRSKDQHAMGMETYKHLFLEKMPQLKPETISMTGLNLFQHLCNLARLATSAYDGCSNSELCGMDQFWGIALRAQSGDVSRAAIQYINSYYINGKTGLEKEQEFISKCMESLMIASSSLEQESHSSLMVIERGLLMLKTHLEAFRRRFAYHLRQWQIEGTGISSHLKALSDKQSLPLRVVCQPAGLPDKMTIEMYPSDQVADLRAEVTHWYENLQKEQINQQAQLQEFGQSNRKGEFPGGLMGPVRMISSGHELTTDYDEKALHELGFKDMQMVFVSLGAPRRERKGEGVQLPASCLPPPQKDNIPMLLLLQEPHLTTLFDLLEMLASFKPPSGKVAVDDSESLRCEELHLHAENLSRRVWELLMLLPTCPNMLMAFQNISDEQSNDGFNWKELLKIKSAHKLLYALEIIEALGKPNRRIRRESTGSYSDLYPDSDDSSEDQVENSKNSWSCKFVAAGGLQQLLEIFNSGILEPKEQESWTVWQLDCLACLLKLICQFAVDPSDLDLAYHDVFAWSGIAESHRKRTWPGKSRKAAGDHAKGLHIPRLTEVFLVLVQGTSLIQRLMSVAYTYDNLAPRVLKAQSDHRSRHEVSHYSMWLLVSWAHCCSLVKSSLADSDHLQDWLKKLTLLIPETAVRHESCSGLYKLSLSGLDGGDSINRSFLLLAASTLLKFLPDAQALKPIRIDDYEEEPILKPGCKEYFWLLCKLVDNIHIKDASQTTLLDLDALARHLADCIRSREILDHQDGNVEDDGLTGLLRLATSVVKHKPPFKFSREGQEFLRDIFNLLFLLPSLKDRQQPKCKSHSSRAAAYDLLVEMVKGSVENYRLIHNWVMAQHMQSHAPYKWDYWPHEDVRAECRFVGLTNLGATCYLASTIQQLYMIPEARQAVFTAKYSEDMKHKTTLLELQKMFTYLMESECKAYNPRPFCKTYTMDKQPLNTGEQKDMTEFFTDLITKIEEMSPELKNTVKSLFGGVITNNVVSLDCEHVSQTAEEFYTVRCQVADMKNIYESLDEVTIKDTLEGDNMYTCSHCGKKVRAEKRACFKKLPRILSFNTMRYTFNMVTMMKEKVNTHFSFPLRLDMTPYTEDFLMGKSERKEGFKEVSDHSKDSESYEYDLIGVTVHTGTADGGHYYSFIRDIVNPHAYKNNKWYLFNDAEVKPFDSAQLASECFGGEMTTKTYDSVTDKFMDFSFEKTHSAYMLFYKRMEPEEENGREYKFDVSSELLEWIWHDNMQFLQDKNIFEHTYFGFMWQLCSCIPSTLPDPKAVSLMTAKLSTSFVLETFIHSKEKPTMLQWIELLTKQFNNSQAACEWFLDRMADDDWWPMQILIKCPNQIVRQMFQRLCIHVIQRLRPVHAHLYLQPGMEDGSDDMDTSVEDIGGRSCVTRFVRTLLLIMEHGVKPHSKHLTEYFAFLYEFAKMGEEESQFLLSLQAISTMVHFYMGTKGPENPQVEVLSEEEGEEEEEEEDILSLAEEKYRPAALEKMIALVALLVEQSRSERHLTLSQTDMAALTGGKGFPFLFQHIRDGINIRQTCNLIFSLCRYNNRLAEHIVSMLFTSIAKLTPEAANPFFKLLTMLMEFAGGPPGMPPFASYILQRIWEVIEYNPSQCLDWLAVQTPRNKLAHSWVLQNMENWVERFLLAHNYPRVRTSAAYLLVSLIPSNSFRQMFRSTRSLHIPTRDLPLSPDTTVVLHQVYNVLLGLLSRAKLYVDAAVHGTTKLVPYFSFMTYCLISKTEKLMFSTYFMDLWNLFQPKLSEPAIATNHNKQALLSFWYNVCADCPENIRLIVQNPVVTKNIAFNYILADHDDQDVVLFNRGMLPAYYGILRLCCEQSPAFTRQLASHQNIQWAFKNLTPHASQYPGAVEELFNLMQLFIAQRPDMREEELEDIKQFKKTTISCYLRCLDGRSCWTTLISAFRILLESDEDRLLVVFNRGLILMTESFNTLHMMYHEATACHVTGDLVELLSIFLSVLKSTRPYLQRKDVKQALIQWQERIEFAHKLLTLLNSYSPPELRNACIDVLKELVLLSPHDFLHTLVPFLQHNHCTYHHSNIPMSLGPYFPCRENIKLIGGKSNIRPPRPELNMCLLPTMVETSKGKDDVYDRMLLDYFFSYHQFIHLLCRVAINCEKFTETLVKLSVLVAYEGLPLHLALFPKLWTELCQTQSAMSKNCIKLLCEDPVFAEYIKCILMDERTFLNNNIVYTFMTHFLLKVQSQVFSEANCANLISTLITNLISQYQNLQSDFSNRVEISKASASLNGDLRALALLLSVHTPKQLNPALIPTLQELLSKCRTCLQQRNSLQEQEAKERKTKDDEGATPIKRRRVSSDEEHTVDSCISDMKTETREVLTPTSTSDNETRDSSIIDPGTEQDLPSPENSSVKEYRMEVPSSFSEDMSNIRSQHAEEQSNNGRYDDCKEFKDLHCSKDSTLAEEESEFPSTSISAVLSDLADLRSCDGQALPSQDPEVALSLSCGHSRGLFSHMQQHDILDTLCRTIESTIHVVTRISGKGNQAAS

Cc1cccnc1NC(=O)C1CCN(C(=O)CCl)CC1.Cl
inactive: USP34 -0.124 | USP36 -0.102 | USP38 -0.157 | USP39 0.0484 | USP4 0.0404
